# Reference: PubChem BioAssay (EPA / NIEHS)
# Several values for one entry are separate records, joined by “and”; a condition that tells them apart may be missing. Identical values can stand only once. Records with an inconclusive call do not appear. Activity calls are given as the source filed them. The calls were made as follows, unless noted: active = hit-call score of the fitted dose curve at least 0.9, where 1 is the maximum; inactive = score below 0.9.
# How the values were obtained:
# [1] = IUF_NPC2c_oligodendrocyte_migration_120hr: Leibniz Research Institute for Environmental Medicine (IUF) 120-hour Neural Progenitor Cell Migration Assay for Oligodendrocyte Migration (NPC2c) (AID 2284297);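 also: O4-positive oligodendrocyte migration distance divided by radial glia migration distance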
# Procedure, shortened: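 Primary hNPC spheres migrating on extracellular matrix, exposed five days to a 7-point dilution series with solvent control. Oligodendrocyte migration was scored by high-content imaging of O4 immunostaining and expressed relative to radial glia distance.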
# [2] = IUF_NPC2a_radial_glia_migration_120hr: Leibniz Research Institute for Environmental Medicine (IUF) 120-hour Neural Progenitor Cell Migration Assay for Radial Glia Migration (NPC2a) (AID 2284298)
# Procedure, shortened: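 In this multiplexed test, fetal hNPC spheres migrate radially on poly-D-lysine/laminin in N2 medium (37C, 5% CO2, pH 7.2-7.6) under continuous compound exposure over five days. Migration is scored at 120 h from automated Hoechst nuclear imaging.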
# [3] = IUF_NPC2a_radial_glia_migration_72hr: Leibniz Research Institute for Environmental Medicine (IUF) 72-hour Neural Progenitor Cell Migration Assay for Radial Glia Migration (NPC2a) (AID 2284299)
# Procedure, shortened: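 Migration out of plated human neural progenitor spheres is scored at 72 h as the distance in um from the sphere core edge to the edge of the migration area. Values are the mean of four manual measurements per well, normalised to DMSO.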
# [4] = IUF_NPC2b_neuronal_migration_120hr: Leibniz Research Institute for Environmental Medicine (IUF) 120-hour Neural Progenitor Cell Migration Assay for Neuron Migration (NPC2b) (AID 2284300)
# Procedure, shortened: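 Neurons identified by TUBB3 immunostaining and Hoechst nuclei; migration distance measured automatically on fixed wells at 120 h, normalized to glia migration. Exposure spanned five days of differentiation in N2 medium, seven test concentrations.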
# [5] = IUF_NPC3_neuronal_differentiation_120hr: Leibniz Research Institute for Environmental Medicine (IUF) 120-hour Neuronal Differentiation Assay (NPC3) (AID 2284301)
# Procedure, shortened: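 Primary human fetal neural progenitor spheres (GW 16-19, 0.3 mm) plated on poly-D-lysine/laminin in N2 medium, exposed from day 0 for 120 h with half-medium refresh at day 3. TUBB3+ cells as percent of Hoechst nuclei in migration area; DMSO baseline.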
# [6] = IUF_NPC4_neurite_area_120hr: Leibniz Research Institute for Environmental Medicine (IUF) 120-hour Neuronal Morphology Assay for Neurite Area (NPC4) (AID 2284305; active = hit-call score of the fitted dose curve at least 0.9, where 1 is the maximum)
# Procedure, shortened: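 Human fetal cortex-derived neural progenitor spheres (0.3 mm, GW 16-19) plated on poly-D-lysine/laminin in N2 differentiation medium and exposed from day 0 for 120 h across 7 concentrations plus solvent control. Neurite area is mean pixel area per TUBB3-positive neuron via skeletonization, analysed relative to DMSO.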
# [7] = IUF_NPC2-5_cytotoxicity_72hr: Cytotoxicity Assessment at 72 hours in the Leibniz Research Institute for Environmental Medicine (IUF) Neural Progenitor Cell Migration and Differentiation Assay for Cytotoxicity (NPC2-5) (AID 2284306; active = hit-call score of the fitted dose curve at least 0.9, where 1 is the maximum;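 also: LDH release into supernatant measured by resorufin fluorescence marking membrane damage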)
# Procedure, shortened: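 Human fetal (GW 16-19) neural progenitor spheres, 0.3 mm, plated on poly-D-lysine/laminin in N2 differentiation medium and exposed from day 0 to 7 concentrations plus solvent control (DMSO ≤0.1%). LDH-dependent resazurin-to-resorufin fluorescence in supernatant at 72 h.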
# [8] = IUF_NPC2-5_cell_number_120hr: Cell Number Assessment at 120 hours in the Leibniz Research Institute for Environmental Medicine (IUF) Neural Progenitor Cell Migration and Differentiation Assay (NPC2-5) (AID 2284308);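 also: count of Hoechst-stained nuclei in migration zone around plated human neural progenitor spheres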
# Procedure, shortened: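 Cell number is taken as all Hoechst-positive nuclei detected in the area into which cells migrate out of the sphere, scored at 120 h and referenced to DMSO solvent control, which was kept at no more than 0.1%.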
# [9] = IUF_NPC5_oligodendrocyte_differentiation_120hr: Leibniz Research Institute for Environmental Medicine (IUF) 120-hour Oligodendrocyte Differentiation Assay (NPC5) (AID 2284304; active = hit-call score of the fitted dose curve at least 0.9, where 1 is the maximum;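 also: primary human fetal neural progenitor spheres plated to migrate and differentiate; share of O4-positive cells among Hoechst nuclei found by CNN image analysis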)
# Procedure, shortened: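 Human primary NPC neurospheres migrating and differentiating on laminin for 120 h under continuous compound exposure (serial dilution, solvent control). Endpoint: percent O4+ oligodendrocytes among Hoechst nuclei, detected by CNN image analysis, with DMSO as negative control.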
# [10] = VALA_TUBHUV_Agonist_CellCount: Viability Assessment in the VALA Sciences human Umbilical Vein Endothelial Tubule Formation (TUBHUV) Agonism Assay (AID 2284309; active = hit-call score of the fitted dose curve at least 0.9, where 1 is the maximum)
# Procedure, shortened: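 HUVEC co-cultured 1:3 with HDF for 3 days in 10 ng/ml VEGF, then compounds added in VEGF medium for a further 3 days (72 h). Nuclear-stain/CD31 imaging cell count. Positive-direction fit versus 0.1% DMSO vehicle.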
# [11] = read-out: Interleukin 2 (IL2), IL2 (gene 3558); assay: BSK_BT_xIL2: BioMAP Diversity Plus: BT Assay for Interleukin 2 (IL2) Biomarker Activity (AID 2284245); settings: primary human B cells with PBMC
# Procedure, shortened: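 Secreted interleukin-2 from human B cell/PBMC co-cultures, measured 24 h post-dosing by Luminex multiplex immunoassay. Upward-direction curve fitting against DMSO baseline.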
# [12] = read-out: Basic fibroblast growth factor (bFGF), FGF2 (gene 2247); assay: BSK_MyoF_bFGF: BioMAP Diversity Plus: MyoF Assay for Basic fibroblast growth factor (bFGF) Biomarker Activity (AID 2284246); settings: primary human lung fibroblasts
# Procedure, shortened: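 In this multiplexed cell system, lung fibroblasts (human primary) receive test chemical for 24 h before ELISA detection of bFGF; DMSO defines baseline and the analysis direction is positive.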
# [13] = read-out: Collagen IV, COL4A1 (gene 1282); assay: BSK_MyoF_CollagenIV: BioMAP Diversity Plus: MyoF Assay for Collagen IV Biomarker Activity (AID 2284247); settings: primary human lung fibroblasts
# Procedure, shortened: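 Activity is scored as a signal increase over DMSO in an ELISA for Collagen IV, measured on human lung fibroblasts at 24 h after chemical treatment. Cytotoxicity is checked in parallel cultures by sulforhodamine B total-protein staining.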
# [14] = read-out: Plasminogen activator inhibitor-1 (PAI1), SERPINE1 (gene 5054); assay: BSK_MyoF_PAI1: BioMAP Diversity Plus: MyoF Assay for Plasminogen activator inhibitor-1 (PAI1) Biomarker Activity (AID 2284256); settings: primary human lung fibroblasts;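 also: PAI-1 protein level measured by ELISA in fibroblast cultures; PAI-1 read 24 h after compound addition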
# Procedure, shortened: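 Activity reflects increased PAI-1, determined by ELISA and compared with DMSO, in human lung fibroblasts treated for 24 h.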
# [15] = read-out: Interleukin-8 (IL8), CXCL8 (gene 3576); assay: BSK_MyoF_IL8: BioMAP Diversity Plus: MyoF Assay for Interleukin-8 (IL8) Biomarker Activity (AID 2284261); settings: primary human lung fibroblasts
# Procedure, shortened: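 In this multiplexed primary-cell system, fibroblasts from human lung are treated with chemicals, and IL-8 is detected by ELISA at 24 h, with DMSO serving as the negative reference.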
# [16] = read-out: Decorin, DCN (gene 1634); assay: BSK_MyoF_Decorin: BioMAP Diversity Plus: MyoF Assay for Decorin Biomarker Activity (AID 2284265); settings: primary human lung fibroblasts
# Procedure, shortened: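 Lung fibroblast cultures, 24 h chemical exposure. Decorin by ELISA, positive fitting direction, DMSO baseline.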
# [17] = BSK_MyoF_SRB: Viability Assessment in the BioMAP Diversity Plus: MyoF Assay (AID 2284267); settings: primary human lung fibroblasts;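 also: total protein by SRB absorbance in parallel cultures as cytotoxicity measure; cells assessed 24 h after compound addition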
# Procedure, shortened: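 Cytotoxicity in primary human lung fibroblasts is gauged by SRB total-protein staining 24 h after dosing, with DMSO as the negative control.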
# [18] = read-out: Matrix Metallopeptidase 1 (MMP1), MMP1 (gene 4312); assay: BSK_MyoF_MMP1: BioMAP Diversity Plus: MyoF Assay for Matrix Metallopeptidase 1 (MMP1) Biomarker Activity (AID 2284268); settings: primary human lung fibroblasts
# Procedure, shortened: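 MMP1 measured by ELISA 24 h after dosing primary human lung fibroblasts; cytotoxicity checked in parallel cultures by sulforhodamine B total-protein staining read at 560 nm.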
# [19] = read-out: TIMP metallopeptidase inhibitor 1 (TIMP1), TIMP1 (gene 7076); assay: BSK_MyoF_TIMP1: BioMAP Diversity Plus: MyoF Assay for TIMP metallopeptidase inhibitor 1 (TIMP1) Biomarker Activity (AID 2284269); settings: primary human lung fibroblasts
# Procedure, shortened: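 TIMP-1 levels were determined by ELISA in human lung fibroblasts treated for 24 h. DMSO served as negative control and baseline for upward curve fitting.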
smiles,measurement,setting,value
COP(=O)(OC)C(O)C(Cl)(Cl)Cl (stereo not given),outcome,[1],inactive
same,outcome,[2],inactive
same,outcome,[3],inactive
same,outcome,[4],inactive
same,outcome,[5],inactive
same,AC50,[6],5.08 µM (active)
same,outcome,[7],inactive
same,outcome,[8],inactive
COP(=O)(NC(C)=O)SC (stereo not given),outcome,[1],inactive
same,outcome,[2],inactive
same,outcome,[3],inactive
same,outcome,[4],inactive
same,outcome,[5],inactive
same,outcome,[9],inactive
same,outcome,[6],inactive
same,outcome,[7],inactive
same,outcome,[8],inactive
CC1=NNC(=O)N(/N=C/c2cccnc2)C1,outcome,[1],inactive
same,outcome,[2],inactive
same,outcome,[3],inactive
same,outcome,[4],inactive
same,outcome,[5],inactive
same,outcome,[6],inactive
same,outcome,[7],inactive
same,outcome,[8],inactive
same,outcome,[10],inactive
CCCCSP(=O)(SCCCC)SCCCC,outcome,[1],inactive
same,outcome,[2],inactive
same,outcome,[3],inactive
same,outcome,[4],inactive
same,outcome,[5],inactive
same,outcome,[9],inactive
same,outcome,[6],inactive
same,outcome,[7],inactive
same,outcome,[8],inactive
C[N+]1(C)CCCCC1,outcome,[1],inactive
same,outcome,[2],inactive
same,outcome,[3],inactive
same,outcome,[4],inactive
same,outcome,[5],inactive
same,outcome,[9],inactive
same,outcome,[6],inactive
same,outcome,[7],inactive
same,outcome,[8],inactive
CCOP(=S)(Oc1cnc(C(C)(C)C)nc1)OC(C)C (stereo not given),outcome,[1],inactive
same,outcome,[2],inactive
same,outcome,[3],inactive
same,outcome,[4],inactive
same,outcome,[5],inactive
same,outcome,[9],inactive
same,outcome,[6],inactive
same,outcome,[7],inactive
same,outcome,[8],inactive
CN(C)[C@@H]1C(=O)C(C(N)=O)=C(O)[C@@]2(O)C(=O)C3=C(O)c4c(O)cccc4[C@@](C)(O)[C@H]3[C@H](O)[C@@H]12,outcome,[11],inactive
same,outcome,[12],inactive
same,outcome,[13],inactive
same,outcome,[14],inactive
same,outcome,[15],inactive
same,outcome,[16],inactive
same,outcome,[17],inactive
same,outcome,[18],inactive
same,outcome,[19],inactive
same,AC50,[1],55.1 µM (active)
same,AC50,[2],42.5 µM (active)
same,AC50,[3],76.1 µM (active)
same,AC50,[4],38.7 µM (active)
same,outcome,[5],inactive
same,outcome,[9],inactive
same,outcome,[7],inactive
same,AC50,[8],72.5 µM (active)
same,outcome,[10],inactive
CCOP(=S)(OCC)SCCSCC,outcome,[1],inactive
same,outcome,[2],inactive
same,outcome,[3],inactive
same,outcome,[4],inactive
same,outcome,[5],inactive
same,outcome,[6],inactive
same,outcome,[7],inactive
same,outcome,[8],inactive
CCOP(=O)(OCC)Oc1cc(C)nc(C(C)C)n1,outcome,[1],inactive
same,outcome,[2],inactive
same,outcome,[3],inactive
same,outcome,[4],inactive
same,outcome,[5],inactive
same,outcome,[9],inactive
same,outcome,[6],inactive
same,outcome,[7],inactive
same,outcome,[8],inactive
CCCSP(=O)(OCC)SCCC,outcome,[1],inactive
same,outcome,[2],inactive
same,outcome,[3],inactive
same,outcome,[4],inactive
same,outcome,[5],inactive
same,outcome,[9],inactive
same,outcome,[6],inactive
same,outcome,[7],inactive
same,outcome,[8],inactive
CC[C@H](C)[C@H]1O[C@]2(C=C[C@@H]1C)C[C@@H]1C[C@@H](C/C=C(\C)[C@@H](O[C@H]3C[C@H](OC)[C@@H](O[C@H]4C[C@H](OC)[C@@H](NC)[C@H](C)O4)[C@H](C)O3)[C@@H](C)/C=C/C=C3\CO[C@@H]4[C@H](O)C(C)=C[C@@H](C(=O)O1)[C@]34O)O2,AC50,[1],932 nM (active) and 1.74 µM (active)
same,AC50,[2],1.1 µM (active) and 2.22 µM (active)
same,AC50,[3],2.13 µM (active) and 3.89 µM (active)
same,AC50,[4],1.07 µM (active) and 3.32 µM (active)
same,AC50,[5],1.27 µM (active)
same,AC50,[9],305 nM (active) and 96.9 nM (active)
same,AC50,[6],1.04 µM (active) and 5.11 µM (active)
same,AC50,[7],1.88 µM (active) and 4.62 µM (active)
same,AC50,[8],836 nM (active) and 2 µM (active)
CCOC(=O)CC(SP(=O)(OC)OC)C(=O)OCC (stereo not given),outcome,[1],inactive
same,outcome,[2],inactive
same,outcome,[3],inactive
same,outcome,[4],inactive
same,outcome,[5],inactive
same,outcome,[9],inactive
same,outcome,[6],inactive
same,outcome,[7],inactive
same,outcome,[8],inactive
